Screening results deposited in PubChem by Sanford-Burnham Center for Chemical Genomics.
Compounds with a hit are over-represented: about 6.3% of the library has one in this group of screens.
Mdm2 MdmX PPI: inhibitors of human Mdm2/MdmX interaction. 330,000 tested, 3% active. O15151+Q00987. SaOS-2 split-luciferase Mdm2/MdmX complementation, luminescence. inhibition, % at 8 µM;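 active = inhibition of at least 50% at 8 µM in the primary screen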
Target sequence (O15151 whole entry, looked up): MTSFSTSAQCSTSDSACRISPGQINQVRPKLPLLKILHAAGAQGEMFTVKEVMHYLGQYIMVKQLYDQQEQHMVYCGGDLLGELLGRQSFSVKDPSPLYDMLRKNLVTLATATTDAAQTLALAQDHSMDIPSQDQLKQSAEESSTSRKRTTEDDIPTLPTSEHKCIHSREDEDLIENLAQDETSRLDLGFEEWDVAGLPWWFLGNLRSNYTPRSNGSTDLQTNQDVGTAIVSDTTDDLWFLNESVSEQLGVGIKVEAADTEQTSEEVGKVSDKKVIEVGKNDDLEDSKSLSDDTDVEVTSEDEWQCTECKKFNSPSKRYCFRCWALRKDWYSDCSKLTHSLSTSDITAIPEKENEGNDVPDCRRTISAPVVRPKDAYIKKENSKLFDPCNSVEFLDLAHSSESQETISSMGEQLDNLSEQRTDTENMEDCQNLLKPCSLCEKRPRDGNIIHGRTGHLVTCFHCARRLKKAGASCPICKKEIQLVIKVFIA
Target sequence (Q00987 whole entry, looked up): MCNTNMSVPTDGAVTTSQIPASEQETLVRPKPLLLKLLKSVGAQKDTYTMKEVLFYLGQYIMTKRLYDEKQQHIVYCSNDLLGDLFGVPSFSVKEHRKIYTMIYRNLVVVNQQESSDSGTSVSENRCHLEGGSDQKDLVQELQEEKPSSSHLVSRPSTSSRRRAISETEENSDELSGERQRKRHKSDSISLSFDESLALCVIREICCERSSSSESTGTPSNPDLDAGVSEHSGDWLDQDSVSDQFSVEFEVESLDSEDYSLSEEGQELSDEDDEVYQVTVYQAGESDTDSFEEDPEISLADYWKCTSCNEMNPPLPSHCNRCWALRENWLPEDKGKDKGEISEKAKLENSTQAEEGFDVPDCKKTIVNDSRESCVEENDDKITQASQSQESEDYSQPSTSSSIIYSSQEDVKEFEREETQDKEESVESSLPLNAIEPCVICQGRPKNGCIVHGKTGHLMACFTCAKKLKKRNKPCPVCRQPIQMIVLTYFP
MPTP block: inhibitors of mitochondrial permeability transition pore. isolated mouse mitochondria, Ca2+ swelling absorbance, 30 min. inhibition, % at 10 µM. 360,000 tested, 1.4% active. AID 602449;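 active = inhibition of 50% or more, scaled per plate between neutral and stimulator controls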
tim10-1 inh: growth inhibitors of tim10-1 mutant yeast. 330,000 tested, 2.2% active. S. cerevisiae tim10-1 ts strain growth, BacTiter-Glo, 24 h. inhibition, % at 20 µM;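 active = inhibition of at least 40%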;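 also: mutant grown at 25 °C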
TIM10 inh: growth inhibitors of TIM10 yeast strain; S. cerevisiae TIM10 strain growth, BacTiter-Glo luminescence, 24 h; AID 463195; inhibition, % at 10 µM; 330,000 tested, 1.4% active;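 active = inhibition of 40% or more at the single tested concentration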;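 also: wild-type TIM10 isogenic control strain grown at permissive 25 °C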
tim23-1 inh: inhibits growth of tim23-1 mutant yeast; S. cerevisiae tim23-1 growth, BacTiter-Glo luminescence, 24 h; inhibition, % at 20 µM; 330,000 tested, 1.3% active;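 active = growth inhibition of the mutant yeast at or above 50%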;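 also: temperature-sensitive mutant grown at 25 °C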
Rh123 counter: mitochondrial membrane potential, counter-screen | inhibition, % at 10 µM | 5,000 tested, 78% active | shares compounds with MPTP block | isolated mitochondria, Rhodamine 123 fluorescence | AID 624504; in the data active = inhibition above about 22%
Numbers stand for hits.

`Nc1nonc1C(=O)NCCNCc1c(OCc2ccccc2F)ccc2ccccc12` gave Mdm2 MdmX PPI inactive, MPTP block 95, tim10-1 inh inactive, TIM10 inh inactive, tim23-1 inh inactive and Rh123 counter 23.
`O=C(CC[C@H]1O[C@@H](n2ccc(=O)[nH]c2=O)[C@H](O)[C@@H]1O)N[C@H](Cc1ccccc1)C(=O)NCc1ccc2c(c1)OCO2` gave MPTP block inactive.
For CC(C)OC(=O)NCCOC(=O)Nc1ccc(Cl)c(Cl)c1 the results were Mdm2 MdmX PPI inactive, MPTP block 97, tim10-1 inh inactive, TIM10 inh inactive, tim23-1 inh inactive and Rh123 counter 98.
`CCc1ccc(-c2nc(CSCC(=O)N3CCN(c4ccccn4)CC3)c(C)o2)cc1` gave Mdm2 MdmX PPI inactive, MPTP block 80, tim10-1 inh inactive, TIM10 inh inactive, tim23-1 inh inactive and Rh123 counter 58.
For CCc1nc2c(OCCc3cccc(OC)c3)cccn2c1N(C=O)Cc1ccc(OC)cc1 the results were MPTP block inactive.
Cc1cccc(NC(=O)CSc2cc(C)c(C#N)c3nc4ccccc4n23)c1 was read as Mdm2 MdmX PPI inactive, MPTP block 85, tim10-1 inh inactive, TIM10 inh inactive, tim23-1 inh inactive and Rh123 counter 58.
COc1ccc(CCNC2=CC(=O)CCC2)cc1OC was read as MPTP block inactive.
For COc1ccc(N2C(=O)C(Cl)=C(N3CCCC3)C2=O)cc1 the results were Mdm2 MdmX PPI inactive, MPTP block inactive, tim10-1 inh inactive, TIM10 inh inactive and tim23-1 inh inactive.
`O=C(CSc1nc2cc(Cl)c(Cl)cc2[nH]1)c1ccc2c(c1)OCO2` gave Mdm2 MdmX PPI inactive, MPTP block 78, tim10-1 inh inactive, TIM10 inh inactive, tim23-1 inh inactive and Rh123 counter 73.
For Nc1sccc1C(=O)N1CCN(c2ccccc2)CC1 the results were MPTP block inactive.
Screening CC(C)(C)NC(=O)CSc1nc2ccc(NC(=O)CSc3nnnn3Cc3ccccc3)cc2s1 returned Mdm2 MdmX PPI inactive, MPTP block inactive, tim10-1 inh inactive, TIM10 inh inactive and tim23-1 inh inactive.
`COc1ccc(C(=O)CSc2nc3ccc([N+](=O)[O-])cc3[nH]2)cc1` gave Mdm2 MdmX PPI inactive, MPTP block 99, tim10-1 inh inactive, TIM10 inh inactive, tim23-1 inh inactive and Rh123 counter 86.
Screening NNc1nc2c(F)cccc2s1 returned Mdm2 MdmX PPI inactive, MPTP block inactive, tim10-1 inh inactive, TIM10 inh inactive and tim23-1 inh inactive.
Cc1cc(C)cc(CC(=O)N2CCC2(C)C(=O)NS(=O)(=O)c2cc(C)ccc2F)c1 (configuration not stated) was read as MPTP block inactive.
For CC1=CC(=O)C(C(C)C)=CC1=NC(=O)c1ccc(C)cc1 the results were Mdm2 MdmX PPI inactive, MPTP block inactive, tim10-1 inh inactive, TIM10 inh inactive and tim23-1 inh inactive.
`COc1ccc(-c2[nH]ncc2N=Nc2cc(C)cc(C)c2)cc1` gave Mdm2 MdmX PPI inactive, MPTP block inactive, tim10-1 inh inactive, TIM10 inh inactive and tim23-1 inh inactive.
For O=C(NCc1ccc(Cl)cc1)C1=Cc2cc(Cl)ccc2OC1 the results were Mdm2 MdmX PPI inactive, MPTP block 78, tim10-1 inh inactive, TIM10 inh inactive, tim23-1 inh inactive and Rh123 counter 89.
CC(CNC(=S)Nc1cc(F)cc(F)c1)CSc1ccc(Cl)cc1 (configuration not stated) was read as Mdm2 MdmX PPI inactive, MPTP block 97, tim10-1 inh inactive, TIM10 inh inactive, tim23-1 inh inactive and Rh123 counter 89.
`COC(=O)/C=C1/SC(=Nc2ccc(Cl)c(Cl)c2)NC1=O` gave Mdm2 MdmX PPI inactive, MPTP block 58, tim10-1 inh inactive, TIM10 inh inactive, tim23-1 inh inactive and Rh123 counter 25.
For COc1ccc(NC(=O)CNc2ccc(OC)c(S(=O)(=O)N3CCOCC3)c2)cc1 the results were MPTP block inactive.
Screening Cc1ccc2ccccc2c1C(O)c1ncc(-c2ccccc2)[nH]1 (configuration not stated) returned MPTP block inactive.
For CC(C)(C)NC(=O)C(c1ccncc1)N(CC1CCCO1)C(=O)Cn1nnc(-c2ccc(F)cc2)n1 (configuration not stated) the results were Mdm2 MdmX PPI inactive, MPTP block inactive, tim10-1 inh inactive, TIM10 inh inactive and tim23-1 inh inactive.
`Cc1cc(C)cc(NC(=O)Nc2cc(S(=O)(=O)N(C)C)ccc2C)c1` gave Mdm2 MdmX PPI inactive, MPTP block 64, tim10-1 inh inactive, TIM10 inh inactive, tim23-1 inh inactive and Rh123 counter 84.
